Source: PubChem BioAssay (National Center for Advancing Translational Sciences (NCATS))
HPGD inh – blocks human HPGD enzyme activity | P15428 | purified HPGD, NADH fluorescence kinetic, PGE2 substrate | Potency, µM, for the others: at the top dose activity change, negative = inhibition, most hits filed as inhibitors | 150,000 tested, 4.3% active | AID 894; active = well fitted inhibition curve with a large enough effect, not every such curve was filed as active; inconclusive = small, poorly fitted or top-dose-only effect, or another doubt; inactive = no such curve, though single readings can be large or run the other way
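NADH formation kinetics: reaction with 30 uM PGE2 and 1 mM NAD+ (final), 20 nM enzyme, Tris-HCl pH 8 with Tween 20, after 15 min compound preincubation at room temperature. Fluorescence change, last versus first of five reads.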
p53ts 32C tox – p53ts cell cytotoxicity, permissive temperature; 130,000 tested, 0.93% active; H1299-p53A138V at 32C, ATP luminescence viability, 24 h; Potency, µM (highest dose often 46.1 µM), for the others: at the top dose activity change, negative = cytotoxicity, actives largely listed as cytotoxic;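 note: 0% = DMSO and -100% = full killing by reference compound; nearly all actives have a fitted effect of over 55% in size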
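H1299-p53 A138V cells (temperature-sensitive p53) exposed 24 h to up to 46 uM compound at 32C, where p53 is wild-type in conformation. Viability read as ATP luminescence and normalised to DMSO and 100 uM tamoxifen. AC50 fitted with the Hill equation.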
p53ts 39C tox – p53ts cell cytotoxicity, nonpermissive temperature; Potency, µM (series often up to 46.1 µM), without a hit: at the top dose activity change, negative = cell killing, actives largely listed as cytotoxic; H1299-p53A138V viability at 39C, ATP luminescence, 24 h; 130,000 tested, 1.5% active; note: nearly all actives have a fitted effect of over 55% in size
ALOX12 inhib – inhibitors of human 12-lipoxygenase (ALOX12) | purified 12-hLO, xylenol orange hydroperoxide absorbance | 150,000 tested, 0.12% active | P18054 | Potency, µM (titrated, usually from 57.1 µM), without a hit: top-dose activity change, negative = inhibition, actives largely listed as inhibitors; note: nearly all actives have a fitted effect of over 55% in size
Target sequence (P18054 whole entry, looked up): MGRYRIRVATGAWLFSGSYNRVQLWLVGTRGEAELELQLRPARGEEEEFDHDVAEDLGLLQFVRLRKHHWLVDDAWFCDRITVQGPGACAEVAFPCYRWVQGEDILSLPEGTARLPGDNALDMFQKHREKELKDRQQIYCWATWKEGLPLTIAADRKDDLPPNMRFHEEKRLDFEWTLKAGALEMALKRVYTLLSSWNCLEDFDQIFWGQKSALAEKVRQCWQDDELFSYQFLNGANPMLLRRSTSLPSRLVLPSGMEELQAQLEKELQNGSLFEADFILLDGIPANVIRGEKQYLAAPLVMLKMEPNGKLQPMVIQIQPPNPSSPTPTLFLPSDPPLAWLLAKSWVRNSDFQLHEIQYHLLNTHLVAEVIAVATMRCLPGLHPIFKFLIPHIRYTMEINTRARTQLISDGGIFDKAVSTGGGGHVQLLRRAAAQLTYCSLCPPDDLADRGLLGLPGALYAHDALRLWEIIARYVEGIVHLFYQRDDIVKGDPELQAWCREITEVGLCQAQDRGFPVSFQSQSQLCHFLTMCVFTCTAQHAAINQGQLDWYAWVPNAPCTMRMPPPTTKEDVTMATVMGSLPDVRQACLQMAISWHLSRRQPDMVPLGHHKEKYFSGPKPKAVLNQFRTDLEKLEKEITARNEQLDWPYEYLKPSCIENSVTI
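Xylenol orange chromogenic assay: hydroperoxide from 12hLO oxidises Fe(II), giving red-shifted Fe(III)-XO absorbance. Conditions: 150 nM enzyme, 40 uM arachidonic acid, 25 mM Hepes pH 7.0, 0.01% Triton X-100, 30 min, room temperature.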
Starred values were filed as active, the others as inactive; ? = inconclusive; / = no result shown; [ ] = another dose, or the depositor's remark. Sampled rows, rich in hits. Any-hit rate of the full collection: about 4.4%. Unless noted, calls come from the whole dose curve; as a rule, active = well fitted curve in the direction sought with a large enough effect; inconclusive = small, poorly fitted or top-dose-only effect, or another doubt; inactive = no such curve, though single readings can be large; an effect the other way counts as inactive or inconclusive. Unless noted, % is set by controls: 0 for no effect and ±100 for the full control effect; potency is the fitted concentration of half-maximal effect.

SMILES	HPGD inh	p53ts 32C tox	p53ts 39C tox	ALOX12 inhib
CC(=O)Nc1cccc(Oc2ccc3c(c2)C(=O)N(CCC(=O)O)C3=O)c1	25µM*	-8%	1%	3%
CCN(CC)c1ccc(NC(=O)c2ccc(Br)o2)cc1	-14%	13µM*	?	3%
CO[C@@H]1/C=C\O[C@]2(C)Oc3c(C)c(O)c4c(O)c(c(CN5CCN(C)CC5)c(O)c4c3C2=O)NC(=O)/C(C)=C\C=C[C@@H](C)[C@@H](O)[C@H](C)[C@@H](O)[C@H](C)[C@H](OC(C)=O)[C@@H]1C	/	3%[9.22 µM]	8%[9.22 µM]	-8%[11.4 µM]
COc1ccccc1OCC(=O)Nn1c(=S)[nH]c2ncccc2c1=O	-29%	19%	0%	-1%
COc1cc(NC(=O)c2c(C)nn(-c3ccc(F)cc3)c2-n2cccc2)cc(OC)c1	/	1%	3%	/
COc1cccc(C(=O)Nc2c(C(=O)c3ccc(F)cc3)oc3ccccc23)c1	/	4%	28%	/
NC(=NCc1ccc(Cl)c(Cl)c1)NC(=O)c1nc(Cl)c(N)nc1N	?	13µM*	13µM*	-7%
CCOc1ccc(C2=C(C(=O)CC)Sc3nncn3N2C(=O)CC)cc1	/	11µM*	?	/
COc1ccc(Cl)cc1NC(=O)Cn1c(=O)n(CCCC(=O)NCCc2ccc(OC)c(OC)c2)c(=O)c2ccccc21	/	-19%	?	/
NC(=O)CSc1ncc2c(n1)-c1ccccc1N(Cc1cccc(F)c1)S2(=O)=O	/	-4%	-20%	/
CCn1c(SCC(=O)Nc2ccc3c(c2)OCO3)nc2c1c(=O)n(C)c(=O)n2C	-3%	-3%	7%	3%
CCCCN(C)CCNC(=O)C1CCCN(S(=O)(=O)c2ccc3c(c2)oc(=O)n3C)C1 (stereo unspecified)	/	5%	2%	/
Cc1nc(Nc2nc3ccccc3o2)nc2c1CCC2	-13%	13µM*	16µM*	1%
O=C(Cn1cnc2c(nnn2Cc2ccccc2)c1=O)NCc1ccco1	14µM*	6%	-1%	-3%
Cc1ccc(-c2nc3ccccc3c(=O)n2NC(=S)N(C)C)cc1	28µM*	/	/	0%
COc1ccc(OC)c(CCNC(=O)Cn2sc3nc(C)cc(C)c3c2=O)c1	1.4µM*	-13%	16%	?
C/C(=N\Nc1nc2ccccc2[nH]1)c1cc2ccccc2o1	-9%	16µM*	13µM*	-10%
CCS(=O)(=O)c1ncc(Cl)c(C(=O)N(Cc2ccccc2)Cc2ccco2)n1	/	18µM*	4µM*	/
O=C(CCS(=O)(=O)c1cccc2nsnc12)NC1CCCCC1	28µM*	/	/	-15%
C(=N\Nc1ccccc1)/c1ccc(N2CCOCC2)cc1	14µM*	/	/	?
COc1cccc(-c2nc3c(c(SCC(=O)Nc4cccc(C)c4C)n2)Cc2c(CO)cnc(C)c2O3)c1	/	5%	11%	/
CCCOc1ccccc1NC(=O)c1ccc(N)cc1	-7%	3%	-12%	0%
CC[n+]1c(/C=C(\C)SC)sc2ccccc21	28µM*	/	/	-6%
OC[C@H]1O[C@@H](n2cnc3c(NCc4ccccc4)ncnc32)[C@H](O)[C@@H]1O	-5%	6.3µM*	10µM*	-3%
CCOc1ccc(C(=O)c2cccs2)cc1	16µM*	-6%	-8%	0%
SMILES	HPGD inh	p53ts 32C tox	p53ts 39C tox	ALOX12 inhib
CCOc1cc(C2CC(=O)N3CN(C4CCCCC4)CSC3=C2C#N)ccc1O (stereo unspecified)	25µM*	1%	1%	?
O=c1[nH]c(SCc2nc3c(cnn3-c3ccccc3)c(=O)[nH]2)nc2ccccc12	0.79µM*	/	/	2%
Cc1sc2c(c1C)c(=O)n(CCc1ccccc1)c(=O)n2Cc1ccc(C(C)(C)C)cc1	/	9%	-1%	/
Cc1ccc(NC(=O)C(C)Sc2nnc(-c3cccnc3)o2)cc1 (stereo unspecified)	-27%	-5%	1%	-2%
Cc1ccc2[nH]c(=O)c3cc(C(=O)NCc4cccc(Cl)c4)sc3c2c1	/	5%	-12%	/
Cc1ccc(-n2ncc3c(=O)[nH]c(SCC(=O)N4CCC(C)CC4)nc32)cc1C	-14%	5%	-11%	1%
COc1ccc(Cn2nnc3c(=O)[nH]c(C(=O)NCCc4ccc(F)cc4)nc32)cc1OC	3.2µM*	1%	-1%	-4%
Oc1ccc(Cl)c2cccnc12	-4%	-10%	-14%	-29%
CCn1c(-c2cccc(Br)c2)n[nH]c1=S	-20%	0%	12%	-1%
COc1ccc(-c2cc(=O)c3ccc(O)cc3o2)cc1	-19%	?	?	-4%
COc1ccc(-c2nc3ccccc3s2)cc1O	?	5µM*	2.5µM*	-14%
O=C(O)c1ccc(COc2ccccc2/C=C2/NC(=O)N(c3cccc(Cl)c3)C2=O)cc1	?	/	/	-2%
Cc1cc(O)ccc1Nc1nc(-c2sc(N)nc2C)cs1	16µM*	2%	-1%	-2%
CCc1ccc(NC(=O)N2CCN(Cc3cc(=O)n4nc(-c5ccccc5OC)sc4n3)CC2)cc1	/	-5%	-4%	/
CCCCSc1nnc(CSc2nc3nc(C)cc(C)n3n2)o1	25µM*	/	/	0%
COc1ccc(S(=O)(=O)NCc2ccco2)cc1-c1nnc2c3ccccc3c(C)nn12	5µM*	13%	9%	3%
O=S(=O)(Nc1cccc(-c2ccc(N3CCCC3)nn2)c1)c1ccc(F)cc1F	/	-17%	38%	/
Cc1cc(SCC(=O)OCC(=O)NC(C)c2ccccc2)c(C)cc1Br (stereo unspecified)	-6%	/	/	-2%
Cc1ccc(C(C)C)c(OCC(=O)Nc2cc(-c3nc4ccccc4[nH]3)ccc2C)c1	/	?	10µM*	/
CC(CNC(=O)C1CCN(C(=O)N2CCOc3ccc(Cl)cc32)CC1)c1ccccc1 (stereo unspecified)	/	10%	?	/
Cc1ccc2nc(/C(C#N)=N/O)[nH]c2c1	-7%	7.9µM*	?	-7%
C(/CCc1ccccc1)=N\n1cnnc1	-6%	-2%	-3%	-1%
CCN(CC)CCNC(=O)c1cc(Sc2nnc(C)s2)nc2ccccc12	1.3µM*	/	/	2%
O=C1N=C(c2ccccc2)S/C1=C\c1cccs1	5.6µM*	/	/	-10%
O=C(C1CCN(S(=O)(=O)c2cccc3nonc23)CC1)N1CCN(c2ccccc2)CC1	/	8%	9%	/
SMILES	HPGD inh	p53ts 32C tox	p53ts 39C tox	ALOX12 inhib
COc1ccc(/C=N/NC(=O)CCc2ccccc2)cc1O	-15%	/	/	-1%
c1ccc(OCCSc2nnnn2-c2ccccc2)cc1	-17%	-17%	-27%	3%
CCOC(=O)c1c(C)[nH]c(C)c1S(=O)(=O)NCC(=O)N1CCN(c2cccc(C)c2)C(C)C1 (stereo unspecified)	/	14%	-8%	/
CN(C)c1ccc(-c2nc3ccccc3n2C)cc1	?	1.6µM*	0.79µM*	-2%
CCC(Sc1ncc(S(=O)(=O)c2ccc(C)cc2)c(=O)[nH]1)C(=O)Nc1cc(C)ccc1C (stereo unspecified)	/	15%	-23%	/
c1ccc(-c2nnc(CSc3nc4ccccc4[nH]3)o2)cc1	28µM*	5%	-7%	1%
CCn1cc(C(=O)NCc2ccccc2)c(=O)c2cc(S(=O)(=O)N3CCc4ccccc4C3)ccc21	/	2%	-6%	/
Cc1ccccc1CSCCNC(=O)c1ccccc1	32µM*	/	/	-1%
CC(C)c1ccc(Cn2ccc3c4c(N)nc(NC5CC5)nc4ccc32)cc1	?	?	32µM*	-3%
